This is one part of a sample in which hits are shown more often than they occur.
TcdB GH inh: TcdB glycohydrolase inhibition; TcdB glycohydrolase enzymatic assay, plate reader; inhibition, % at 9.99 µM; P18177; 350,000 compounds, 0.24% hits; in the data active = inhibition above about 10%
Target sequence (P18177 whole entry, looked up): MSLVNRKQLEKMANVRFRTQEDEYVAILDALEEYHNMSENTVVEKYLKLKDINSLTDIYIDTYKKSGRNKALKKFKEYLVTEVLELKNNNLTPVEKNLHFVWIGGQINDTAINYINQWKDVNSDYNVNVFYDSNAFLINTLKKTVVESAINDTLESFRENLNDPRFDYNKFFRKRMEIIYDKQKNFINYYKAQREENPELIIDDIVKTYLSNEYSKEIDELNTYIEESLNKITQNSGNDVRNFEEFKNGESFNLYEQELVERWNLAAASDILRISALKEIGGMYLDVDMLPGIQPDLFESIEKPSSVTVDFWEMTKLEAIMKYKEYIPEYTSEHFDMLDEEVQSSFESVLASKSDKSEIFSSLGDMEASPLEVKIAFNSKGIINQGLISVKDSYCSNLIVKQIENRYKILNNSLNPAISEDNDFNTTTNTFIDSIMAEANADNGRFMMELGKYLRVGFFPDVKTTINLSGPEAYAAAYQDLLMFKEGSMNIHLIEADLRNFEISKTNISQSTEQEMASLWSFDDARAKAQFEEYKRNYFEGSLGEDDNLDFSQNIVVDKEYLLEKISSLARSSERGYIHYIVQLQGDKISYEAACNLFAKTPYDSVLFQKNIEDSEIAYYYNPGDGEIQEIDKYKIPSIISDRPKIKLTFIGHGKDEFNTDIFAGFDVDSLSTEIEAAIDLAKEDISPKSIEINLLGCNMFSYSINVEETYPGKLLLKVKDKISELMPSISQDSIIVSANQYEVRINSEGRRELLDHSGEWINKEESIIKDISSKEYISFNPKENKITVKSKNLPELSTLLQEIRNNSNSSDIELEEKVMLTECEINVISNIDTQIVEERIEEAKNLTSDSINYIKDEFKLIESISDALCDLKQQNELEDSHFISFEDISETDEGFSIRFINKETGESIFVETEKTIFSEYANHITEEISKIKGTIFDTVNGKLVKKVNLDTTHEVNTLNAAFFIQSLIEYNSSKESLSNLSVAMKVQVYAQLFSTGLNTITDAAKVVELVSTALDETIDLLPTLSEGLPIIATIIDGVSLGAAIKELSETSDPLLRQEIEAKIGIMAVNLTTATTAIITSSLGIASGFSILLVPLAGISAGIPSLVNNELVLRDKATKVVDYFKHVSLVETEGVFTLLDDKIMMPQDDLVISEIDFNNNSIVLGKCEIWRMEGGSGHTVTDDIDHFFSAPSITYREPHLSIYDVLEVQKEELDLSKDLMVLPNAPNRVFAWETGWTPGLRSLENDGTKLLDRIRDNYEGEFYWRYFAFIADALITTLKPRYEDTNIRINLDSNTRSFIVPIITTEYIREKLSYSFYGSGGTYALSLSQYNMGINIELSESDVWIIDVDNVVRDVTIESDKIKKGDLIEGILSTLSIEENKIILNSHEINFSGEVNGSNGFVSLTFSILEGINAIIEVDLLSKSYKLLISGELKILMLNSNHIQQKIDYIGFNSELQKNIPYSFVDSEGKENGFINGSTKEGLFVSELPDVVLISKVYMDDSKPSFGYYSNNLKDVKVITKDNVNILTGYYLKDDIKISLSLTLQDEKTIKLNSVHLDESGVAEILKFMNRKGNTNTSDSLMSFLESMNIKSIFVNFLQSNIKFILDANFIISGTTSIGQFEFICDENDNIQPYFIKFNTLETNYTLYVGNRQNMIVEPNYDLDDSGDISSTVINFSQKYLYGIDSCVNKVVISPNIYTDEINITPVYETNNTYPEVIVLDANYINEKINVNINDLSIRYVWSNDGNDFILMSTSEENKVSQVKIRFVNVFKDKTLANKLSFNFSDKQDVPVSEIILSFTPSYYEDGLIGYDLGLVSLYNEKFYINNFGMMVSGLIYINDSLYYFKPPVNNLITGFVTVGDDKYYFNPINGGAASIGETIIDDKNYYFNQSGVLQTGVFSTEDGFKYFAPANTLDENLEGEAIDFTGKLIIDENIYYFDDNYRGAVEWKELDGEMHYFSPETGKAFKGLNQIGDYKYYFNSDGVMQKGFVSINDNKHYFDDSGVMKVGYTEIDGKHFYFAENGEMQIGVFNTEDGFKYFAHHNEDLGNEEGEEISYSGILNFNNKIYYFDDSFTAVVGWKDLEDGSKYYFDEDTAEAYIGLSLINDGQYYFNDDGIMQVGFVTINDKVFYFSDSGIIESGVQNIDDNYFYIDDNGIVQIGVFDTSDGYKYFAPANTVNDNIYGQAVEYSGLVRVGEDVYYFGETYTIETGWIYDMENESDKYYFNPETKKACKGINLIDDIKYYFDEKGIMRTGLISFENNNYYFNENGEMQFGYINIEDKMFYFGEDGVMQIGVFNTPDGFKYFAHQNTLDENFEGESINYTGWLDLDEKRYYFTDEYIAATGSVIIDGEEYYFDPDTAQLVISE
Anthrax LF inh2: anthrax lethal factor protease inhibition. 360,000 compounds, 0.12% hits. inhibition, % at 10 µM. multiplex microsphere protease cleavage assay, LF; also: plate controls were buffer without enzyme for full effect and enzyme alone for no effect
BoNT A protease: BoNT A light chain protease inhibition; AID 588499; inhibition, % at 10 µM; 360,000 compounds, 0.17% hits; multiplex microsphere protease substrate cleavage, flow cytometry; also: plate controls were buffer without enzyme for full effect and enzyme alone for no effect
BoNT-F LC inh: BoNT F light chain protease inhibition; Multiplex microsphere protease cleavage assay, flow cytometry; 360,000 compounds, 0.22% hits; AID 588497; inhibition, % at 10 µM; in the data active = inhibition above about 35%, passing the limit was not always enough; inconclusive = no clear call, values can overlap the other calls; also: plate controls were buffer without enzyme for full effect and enzyme alone for no effect
Autofluor counter: counter-screen for toxin protease inhibitors: compound fluorescence; compound autofluorescence counterscreen, microsphere flow cytometry; active compounds read high; fluorescence intensity (test concentration not listed); 360,000 compounds, 3.1% hits; AID 624483; in the data active = fluorescence intensity above about 16000; inconclusive = no clear call, values can overlap the other calls
The depositor's hits bear a star; ? = inconclusive; nt = no result shown. Rule as the data show it, unless noted: active = inhibition above about 30%; inconclusive = no clear call, values can overlap the other calls; inactive = below that.

SMILES	TcdB GH inh	Anthrax LF inh2	BoNT A protease	BoNT-F LC inh	Autofluor counter
CCCNC(=O)[C@@H]1[C@@H](CO)[C@@H]2Cn3c(ccc(-c4ccccc4F)c3=O)[C@@H]2N1C(C)=O	-2	nt	nt	nt	nt
CCCCCCc1nc2ccccc2c(=O)n1NC(=O)c1c(O)c2c(n(CC(C)C)c1=O)CCCC2	nt	-4	0	-29	4770
CCNC(=S)NNC(=O)Nc1ccccc1	0	-5	0	-1	23334*
Cc1cc(C(=O)NCCC2=CCCCC2)no1	nt	-8	-9	-10	25954*
Cc1noc(C)c1NC(=O)Nc1ccc2c(c1)C(=O)N([C@H](C)CO)C[C@H](C)[C@H](CN(C)C(=O)Nc1ccc(C(F)(F)F)cc1)OCCCC[C@@H](C)O2	0	nt	nt	nt	nt
CC(C)(C)c1cc(C(=O)NCc2ccco2)ccn1	nt	-1	-2	-5	24501*
C[C@H](NC(=O)C[C@H]1C[C@@H]2c3cc(NC(=O)C4CCC4)ccc3O[C@@H]2[C@@H](CO)O1)c1ccccc1	-1	nt	nt	nt	nt
CCOC(=O)Cc1csc(NC(=O)c2ccc(S(=O)(=O)N3CCCCC3)cc2)n1	nt	2	?	1	22414*
COc1ccc(NC(=O)c2oc3ccccc3c2C)c(OC)c1	0	0	?	-3	22634*
CO[C@@H]1CN(C)C(=O)c2ccc(NC(=O)NC(C)C)cc2OC[C@H](C)N(Cc2ccccc2)C[C@H]1C	-1	nt	nt	nt	nt
O=C(COC(=O)c1cccnc1Cl)c1ccc(Cl)cc1Cl	nt	-1	4	5	19499*
O=C(c1cnc(-c2ccc(Cl)cc2)s1)c1ccc(Cl)cc1Cl	1	3	2	-2	16515*
COc1ccc(C2=NOC(C(=O)NC(C)(C)C)C2)cc1 (stereo unspecified)	nt	-2	1	1	22564*
COc1ccc(N2C(=O)CC(n3cnc4ccccc43)C2=O)cc1 (stereo unspecified)	nt	1	?	1	22109*
C[C@H](CO)N1C[C@H](C)[C@@H](CN(C)C(=O)c2cccnc2)Oc2cc(-c3cccc(C#N)c3)ccc2S1(=O)=O	-2	nt	nt	nt	nt
CCN1CCN(CC(O)COC(C)C)CC1 (stereo unspecified)	nt	-2	0	-1	20191*
O=C(c1cc(-c2ccccc2)nc2ccccc12)N1CCc2ccccc2C1	1	-4	0	-4	9844
CCCc1cc(=O)[nH]c(SCc2cccc(C)c2)n1	nt	0	?	-4	23596*
CC(C)c1ccc2oc(-c3ccc(NC(=O)c4ncn[nH]4)cc3)nc2c1	nt	-2	0	-2	8057
C/C=C/c1cnc2c(c1)C(=O)N([C@@H](C)CO)C[C@H](C)[C@@H](CN(C)C(=O)Cc1ccccc1)O2	1	nt	nt	nt	nt
O=C1CSC(c2cn(-c3ccccc3)nc2-c2cc3ccccc3o2)N1Cc1ccccc1 (stereo unspecified)	nt	0	0	-20	3139
C[C@@H]1CN([C@@H](C)CO)C(=O)c2cc(NC(=O)Cc3ccccc3)ccc2O[C@@H](C)CCCCO[C@@H]1CN(C)C(=O)Nc1ccc2c(c1)OCO2	1	nt	nt	nt	nt
CSc1nc2ncc3c(n2n1)CC1c2ccccc2CCN1C3=O (stereo unspecified)	nt	-2	1	0	9385
COc1ccccc1CNC(=O)c1ccc(S(=O)(=O)N2CCCC2)cc1	nt	-1	-1	-2	24898*
CCCC(=O)Nc1ccc2c(c1)C(=O)N(C)[C@H]1CC[C@H](CC(=O)N3CCCCC3)O[C@H]1CO2	0	nt	nt	nt	nt
SMILES	TcdB GH inh	Anthrax LF inh2	BoNT A protease	BoNT-F LC inh	Autofluor counter
COc1ccc(C(C#N)=Cc2ccccc2OC)cc1	1	-2	-1	4	3851
Cc1nc(N)c(C#N)c(-c2cccnc2)c1C	nt	4	0	8	3740
C/C(CC1CC(COCCC(C)C)OC1=O)=N\NC(N)=S (stereo unspecified)	nt	-2	1	1	20283*
COCC(=O)N1C[C@H](C)[C@@H](OC)CN(C)C(=O)c2cc(NC(=O)c3ccccc3)ccc2OC[C@@H]1C	-3	nt	nt	nt	nt
CCc1cccc(C)c1NC(=O)c1cc(C)oc1C	0	-4	2	0	22641*
Cc1ccccc1S(=O)(=O)N1[C@H](CO)[C@@H](c2ccc(C#CC3CCCC3)cc2)[C@@H]1C#N	-1	nt	nt	nt	nt
Cc1nn2cc(-c3cccc(Cl)c3)cnc2c1Br	10*	-4	-1	-6	4803
COc1ccc(NC(=O)N2CCN(S(C)(=O)=O)CC2)cc1OC	nt	-1	-1	-2	22966*
CC(C)[C@H](NC(=O)NCCc1ccc(Cl)cc1)C(=O)O	2	-3	?	-8	17382*

Source: PubChem (several laboratories)
